BCLXL inh: inhibitors of human Bcl-xL | GST-Bcl-xL / FITC-Bim BH3 peptide fluorescence polarization | inhibition, % at 10.9 µM | 320,000 tested, 0.7% active | AID 2129;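 active means inhibition above the mean of all tested compounds plus 3 SD, cutoff set per campaign, cut at about 30% in these data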;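 further: 0% = DMSO wells and 100% = unlabeled Bim-BH3 peptide competitor; inhibitors lower millipolarization by displacing the labeled peptide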
Mcl1 Noxa PPI: Mcl-1/Noxa interaction inhibition | TR-FRET Mcl-1/Noxa peptide binding, 2 h | inhibition, % at 21.7 µM | 220,000 tested, 1.5% active | AID 1022;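 active means compounds that cut the protein-peptide binding signal by more than 50% relative to plate controls in a single-dose test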;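 further: His-tagged Mcl-1 with rhodamine Noxa BH3 peptide and terbium anti-His antibody; 0% = Mcl-1 plus Noxa peptide wells and 100% = peptide-only wells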
Mcl1 Bid PPI: disrupts binding of human Mcl-1 to Bid peptide; 220,000 tested, 0.97% active; inhibition, % at 21.7 µM; Q07820; AID 1021; TR-FRET Mcl-1/Bid-Dy647 peptide binding, 1536-well;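 active means compounds that cut the binding signal by more than half at the single screening dose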;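 further: His-tagged Mcl-1 with europium anti-His antibody binding Bid BH3 peptide; 0% = Mcl-1 plus peptide wells and 100% = peptide-only wells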
MCL1-BIM inh: disrupts human MCL1 binding to BIM-BH3 peptide. GST-MCL1 / FITC-Bim-BH3 fluorescence polarization. 320,000 tested, 0.68% active. AID 2057. Q07820. inhibition, % at 10.9 µM;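 active means inhibition above the mean inhibition of all tested compounds plus 3 SD, set per campaign, cut at about 40% in these data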;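 further: 0% = DMSO wells and 100% = unlabeled Bim-BH3 peptide control; higher means more loss of mP so more displacement of Bim peptide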
GLD-1 TGE inh: GLD-1-TGE RNA interaction inhibition (C. elegans); Q17339; purified GLD-1 + fluorescein TGE RNA, fluorescence polarization; AID 2280; 320,000 tested, 0.44% active; inhibition, % at 5.96 µM;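 active means percent inhibition above a per-plate cutoff, the plate mean of test compounds plus 3 SD, cut at about 30% in these data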;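 further: 0% = DMSO wells with GLD-1 and probe and 100% = wells lacking GLD-1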
Target sequence (Q17339 whole entry, looked up): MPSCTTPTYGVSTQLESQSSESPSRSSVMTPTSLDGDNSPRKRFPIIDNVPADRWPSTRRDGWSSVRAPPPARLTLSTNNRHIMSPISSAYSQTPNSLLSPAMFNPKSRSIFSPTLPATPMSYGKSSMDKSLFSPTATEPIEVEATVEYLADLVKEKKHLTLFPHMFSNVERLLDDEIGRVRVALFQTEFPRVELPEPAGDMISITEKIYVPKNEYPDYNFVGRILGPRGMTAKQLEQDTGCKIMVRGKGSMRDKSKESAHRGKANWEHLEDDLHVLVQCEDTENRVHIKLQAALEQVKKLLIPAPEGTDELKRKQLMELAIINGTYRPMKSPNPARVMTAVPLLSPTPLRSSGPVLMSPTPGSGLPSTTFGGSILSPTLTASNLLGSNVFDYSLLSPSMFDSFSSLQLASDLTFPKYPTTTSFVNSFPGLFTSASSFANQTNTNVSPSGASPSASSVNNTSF
Mcl-1 Bim block: human Bim-Mcl-1 interaction inhibition; Q07820; Bead-based flow cytometry, Bim peptide-Mcl-1 binding; inhibition, % at 10 µM; 190,000 tested, 0.1% active; in the data active means inhibition above about 40%;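 further: 0% = no compound tracer wells and 100% = peptide blocker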
The depositor's hits bear a star; . = no result shown. Compounds with a hit are over-represented: about 2.3% of the library has one in this group of screens.

SMILES	BCLXL inh	Mcl1 Noxa PPI	Mcl1 Bid PPI	MCL1-BIM inh	GLD-1 TGE inh	Mcl-1 Bim block
NC(=S)N/N=C1\c2ccccc2-c2c(C(=O)O)cccc21	12	.	.	10	5	.
Cc1ccc2nc(SCC(=O)N3CCN(C(=O)c4ccco4)CC3)[nH]c2c1	3	8	-6	-7	2	-5
CC(=O)N=c1c(C#N)cc2c(=O)n3cccc(C)c3nc2n1CCCOC(C)C	16	-4	-11	23	0	.
O=C1/C(=C\c2ccc(O)c(O)c2)C(c2ccccc2)=NN1c1ccccc1	.	71*	-34	.	.	1
Cc1ccc(C(C)NC(=O)c2cc3cc(Br)ccc3oc2=N)cc1 (stereo not drawn)	4	.	.	3	-1	.
COC(=O)c1cc(-c2ccc(Cl)cc2Cl)n[nH]1	6	17	20	-2	7	2
Brc1cccc(OCCOCCn2ccnc2)c1	5	15	72*	-2	5	0
CCN1/C(=N\N)c2cccc3cccc1c23	52*	7	-6	33	22	10
Cc1ccccc1OC1C(=O)N(CC2CCCO2)C1c1ccc2c(c1)OCO2 (stereo not drawn)	100*	-23	-43	5	4	2
O=C(/C=C/Nc1cccc(F)c1)c1ccco1	-1	-3	87*	2	2	-2
CCN1CCN(CC(=O)c2c[nH]c3ccc(C)cc23)CC1	-3	16	0	-4	9	59*
CCOc1ccc(C=Nc2cccc3ncccc23)cc1	4	24	-42	9	1	0
Cc1ccc(NC2=C(Cl)C(=O)OC2OC(=O)c2ccco2)c(C)c1 (stereo not drawn)	-6	16	1	-6	5	4
O=[N+]([O-])c1cccc(S(=O)(=O)Nc2nc3ccccc3nc2Nc2cccc(S(=O)(=O)N3CCCCC3)c2)c1	.	73*	99*	.	.	-8
Cc1ccc(C(=O)N/C(=C/c2cccnc2)C(=O)N2CCCCCC2)cc1	1	.	.	-3	1	.
CN(C)c1ccc(CC2C(=O)Nc3ccccc32)cc1 (stereo not drawn)	46*	12	-14	34	21	.
Cn1ncc(Cl)c1C(=O)Nc1cccc(Cl)c1	15	52*	4	21	3	-1
CSc1ccc(C2NC(=O)c3c(sc4c3CCN(C)C4)N2)cc1 (stereo not drawn)	-11	27	-27	39	-79	-2
CC(=O)N1CCN(c2ncnc3sc(-c4ccccc4)cc23)CC1	-3	21	6	-4	8	0
COc1ccc2nc(NNC(=O)c3cc(=O)c4ccccc4o3)sc2c1	-4	72*	-47	12	1	5
Cc1ccc(C)c(NC2=C(Cl)C(=O)OC2OC(=O)c2ccco2)c1 (stereo not drawn)	-3	57*	3	-1	-3	-2
CN(C(=O)c1ccno1)c1nnc(-c2cnccn2)s1	6	-17	-29	7	-7	-1
Clc1cccc(Cl)c1CON/C=N/c1ncnc2sccc12	0	2	87*	7	3	-3
CC1(C)C(c2cccs2)=[N+]([O-])C2(CCCCC/C2=N\O)N1O (stereo not drawn)	-7	-8	57*	-14	2	-1
COc1cccc(/C=N/Nc2ccc([N+](=O)[O-])cc2)c1O	-25	.	.	-47	-5	.
SMILES	BCLXL inh	Mcl1 Noxa PPI	Mcl1 Bid PPI	MCL1-BIM inh	GLD-1 TGE inh	Mcl-1 Bim block
Cc1ccc(C(=O)N/N=C(/CC(=O)c2cccs2)C(F)(F)F)cc1	0	34	-11	-4	5	-6
CC1CCN(CCCCOc2ccc([N+](=O)[O-])cc2)CC1	0	9	10	-3	1	-3
CC(C)(C)N1C(=O)Cc2c1nc(N)c1c(N)nc(N3CCCCC3CO)c(C#N)c21 (stereo not drawn)	30	47	-10	56*	12	2
CC(C)NC(=O)C1CCCN(S(=O)(=O)c2ccc(-n3cnnn3)cc2)C1 (stereo not drawn)	2	-12	98*	5	8	-2
COc1ccc(C(=O)c2sc(Nc3ccccc3)c(C(=O)Nc3ccc(OC)c(OC)c3)c2N)cc1	63*	-1	-23	5	3	-7
O=S(=O)(c1ccc2ccccc2c1)N1CCN(c2ccc(O)cc2)CC1	.	.	.	.	6	.
COc1ccc(C2Nc3ccccc3C(=O)N2NC(C)=O)cc1OC (stereo not drawn)	1	9	-6	-4	-9	0
COc1ccc(OCCNc2cc(N3CCCCC3)ccc2[N+](=O)[O-])cc1	3	9	-6	4	8	-1
Cn1cc(CN2CCCC(CO)(Cc3cccc(Cl)c3)C2)cn1 (stereo not drawn)	-3	68*	-33	0	-5	-3
Oc1ccc(-c2nc3ccccc3s2)c(O)c1	-3	37	4	6	6	.
O=C(c1ccco1)N(c1ccccn1)c1ccccn1	4	-10	0	7	-4	-2
CCCCN(C(=O)CSCC(=O)Nc1ccc(C)cc1)c1c(N)n(Cc2ccccc2)c(=O)[nH]c1=O	-2	.	.	-1	-1	.
COc1ccc(OC)c(C2=C/C(=C/c3ccccn3)C(=O)O2)c1	31*	22	-7	2	-58	-3
CCCOc1ccc(/C=C2\SC(N)=NC2=O)cc1OC	3	.	.	0	-12	.
CC(C)N=c1scc(-c2ccco2)n1/N=C/c1ccc(O)c(O)c1	4	35	-8	27	2	0
Cc1nc(S(=O)(=O)N(C)c2ccccc2)c(C#N)c(C)c1Cl	31*	2	1	-10	0	-3
Cc1ccc(S(=O)(=O)N[C@@H](CC(C)C)C(=O)N2CCC(C(=O)N[C@@H](Cc3ccccc3)C(=O)O)CC2)cc1	-9	.	.	-3	-1	.
O=C1Nc2ccccc2/C1=N\N=C\c1ccc(O)c(O)c1	10	65*	-40	25	3	.
COc1ccccc1C1Nc2cccc3cccc(c23)N1	16	33	8	24	-1	0
Cc1ccccc1OCC(=O)Nc1ccccc1-c1ccccc1	1	.	.	-3	7	.
N#C/C(=C/c1ccc(OCc2ccc(C(=O)O)cc2)c(Br)c1)c1cccc(F)c1	10	74*	-43	9	-4	-8
CCNC(=S)N1CCC(C(=O)c2ccc3c(c2)OCCO3)CC1	6	-7	-39	3	-4	4
COc1cc(/C=C2/S/C(=N/S(=O)(=O)c3ccccc3)NC2=O)c([N+](=O)[O-])cc1OC	40*	29	21	46*	20	0
O=C(NCc1ccccn1)C(=O)NCC(c1ccco1)N1CCN(c2ccc(F)cc2)CC1 (stereo not drawn)	32*	7	-58	20	4	-1

Screens from PubChem.
